From PubChem BioAssay AID1376 (SRMLSC, 2008) come the findings set out here.

Usually inhibition stands for the relative decrease from the control value, in per cent.

The campaign covered roughly 220,000 compounds. About 530 (0.24%) were called active. Cut-off read from the data, not from the text of the source: active = inhibition above about 13%; inconclusive = no clear call, values can overlap the other calls; inactive = below that. This excerpt belongs to a sample that is enriched for actives. Potency and affinity values are given separately.

Bifunctional protein GlmU (Mycobacterium tuberculosis (strain ATCC 25618 / H37Rv)), sequence (P9WMN3 whole entry, looked up): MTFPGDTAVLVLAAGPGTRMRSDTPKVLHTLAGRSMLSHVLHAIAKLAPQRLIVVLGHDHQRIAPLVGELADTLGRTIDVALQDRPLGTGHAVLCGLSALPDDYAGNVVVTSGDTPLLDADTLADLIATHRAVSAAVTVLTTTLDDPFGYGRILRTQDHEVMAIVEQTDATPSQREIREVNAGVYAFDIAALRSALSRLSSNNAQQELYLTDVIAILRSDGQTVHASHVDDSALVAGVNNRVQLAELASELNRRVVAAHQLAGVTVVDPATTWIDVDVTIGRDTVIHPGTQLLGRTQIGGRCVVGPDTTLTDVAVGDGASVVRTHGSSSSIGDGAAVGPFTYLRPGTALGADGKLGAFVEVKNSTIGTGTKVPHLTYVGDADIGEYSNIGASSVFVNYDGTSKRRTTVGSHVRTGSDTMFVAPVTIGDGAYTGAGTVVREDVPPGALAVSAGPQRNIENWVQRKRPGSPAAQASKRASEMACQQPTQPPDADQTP

This assay concerns the target Bifunctional protein GlmU (Mycobacterium tuberculosis (strain ATCC 25618 / H37Rv)) (UniProt P9WMN3). The experiment in a line: inhibition of mycobacterial GlmU enzyme – biochemical, glucosamine-1-phosphate acetyltransferase (AID 1376).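 Note: 0% = complete reaction with vehicle and 100% = reaction without substrate.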 The settings on record: M. tuberculosis GlmU acetyltransferase enzyme assay; stronger effect = higher value;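 tested at 30 µM in the primary screen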.
As for `COC(=O)c1cnc(N2CCCN(S(=O)(=O)c3ccc(C(F)(F)F)cc3)CC2)nc1C(F)(F)F`, the inhibition is 1.89% (inactive). Consider `CCCCNC(=O)CNC(=S)N(CCCN1CCOCC1)Cc1cccs1`, for which the inhibition is 3.25% (inactive). Under `CCOC(=O)/C(C#N)=C/Nc1cc(OC)ccc1OC` stands -9.19% (inactive); under `Cc1c(C)n(C(=O)CSc2ncn[nH]2)c2ccccc12`, 1.07% (inactive). Turning to `N#CC1=C(N)Oc2c(oc(CO)cc2=O)C1c1ccsc1` (stereo not given), the inhibition is -2.69% (inactive). In the case of `COc1ccc(-c2nnc3ccc(SCC(=O)NCc4ccco4)nn23)cc1` it was -0.33% (inactive); in that of `CC(=O)c1ccc(N2CCN(C(=O)/C=C/c3ccc4ccccc4n3)CC2)cc1`, 0.1% (inactive); in that of `CCc1ccc2[nH]c(=O)c(CN(CCN(CC)CC)C(=O)NC3CCCCC3)cc2c1`, -7.06% (inactive). For `N#CCC(=O)N/N=C/c1cccc(Oc2ccccc2)c1`, the inhibition is 5.36% (inactive).

Regarding `C/C(=N\N=C1\NC(=O)C(Cc2ccccc2)S1)c1ccccc1` (stereo not given), the inhibition was 2.56% (inactive). In the case of `O=C1CC(N(O)c2ccccc2)C(=O)N1Cc1ccccc1` (stereo not given) it was 8.24% (inactive); in that of `N#CCCn1cc(C(=O)Nc2ccccc2Br)c(-c2cc3ccccc3o2)n1`, -0.21% (inactive). In the case of `COc1ccccc1Nc1nc(N)nc(CSCCO)n1` it was 1.91% (inactive). Turning to `COc1ccc(/C=C2\SC(=O)N(CC(=O)NNC(=O)c3ccccc3O)C2=O)cc1OC`, the inhibition was 13.8% (active).

As to `CCOc1cc(/C=N/N=C2/NC(=O)C(CC(=O)O)S2)ccc1OS(=O)(=O)c1ccc(C)cc1` (stereo not given), the inhibition was 13.1% (active). For the compound `CN(C)c1nc(N/N=C\c2ccc(Cl)c([N+](=O)[O-])c2)nc(Nc2ccc(F)cc2)n1`, the inhibition was 3.5% (inactive). Regarding `Cn1c(=O)[nH]c(=O)c2c1nc(SCCO)n2CC(O)COc1ccccc1` (stereo not given), the inhibition was 0.72% (inactive).

Regarding `O=c1/c(=C/c2ccc(O)c([N+](=O)[O-])c2)sc2nc3ccccc3n12`, the inhibition was 8.42% (inactive). In the case of `CCC(c1c(C)[nH]oc1=O)c1c(C)[nH]oc1=O` it was 13.4% (active); in that of `O=C(c1coc(=O)c(Br)c1)N1CCCc2ccccc21`, -0.3% (inactive); in that of `O=S(=O)(N1CCOCC1)n1cnc2ccccc21`, 3.88% (inactive).

As to `NC(=O)c1ccccc1NC(=O)Nc1ccc(F)c(Cl)c1`, the inhibition is -5.33% (inactive). As for `O=C(NC(=S)Nc1cc(S(=O)(=O)N2CCOCC2)ccc1N1CCOCC1)c1ccco1`, the inhibition was 1.22% (inactive). In the case of `CCOC(=O)CN1C(=O)S/C(=C/c2ccc(O)c([N+](=O)[O-])c2)C1=O` it was 6.11% (inactive); in that of `CCCN1C(=O)c2cc(C(=O)Nc3ccccc3C)ccc2C1Nc1ccccc1C` (stereo not given), 12.9% (active); in that of `COC(=O)c1[nH]nc(C(=O)OC(C)(C)C)c1-c1ccccc1`, 13.6% (active). In the case of `COc1ccc(Cc2c(O)nc(SCC(=O)c3ccc(OC)cc3)[nH]c2=O)cc1`, the inhibition was 2.96% (inactive). As for `Cc1cc(N2CCN(S(=O)(=O)c3ccccc3)CC2)c2ccccc2n1`, the inhibition was -2.32% (inactive). In the case of `O=C(CSc1ccccc1C(=O)O)NCC1CCCCC1` it was -4.3% (inactive); in that of `FC(F)(F)c1cnc(NNC(=S)Nc2cccnc2)c(Cl)c1`, 2.72% (inactive). As for `Cc1ccccc1CSc1nnc(-c2ccco2)n1Cc1ccco1`, the inhibition was 1.77% (inactive). With `OCC#CC[N+]1(CC#Cc2ccccc2)CCOCC1`, the inhibition was -6.73% (inactive).

In the case of `Cc1cc(C)cc(NC(=S)NC(=O)CCN2C(=O)c3ccccc3C2=O)c1`, the inhibition is 13.3% (active). In the case of `Cc1ccc(OCC(=O)c2c(O)c3ccccc3oc2=O)cc1C` it was 0.96% (inactive). Under `O=Cc1ccc(-c2cccc(C(=O)O)c2)o1` stands 3.12% (inactive).
